According to PubChem BioAssay:
Results filed as inconclusive are left out. For part of these data: Measured potencies and affinities stand elsewhere. Calls of active or inactive are those of the source.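 The calls were made as follows, unless noted: active = normalized viability below 100% at a tested concentration; inactive = the rest.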

Tests used:
[1] = antimalarial activity against Dd2 strain (AID 2302;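 active = growth inhibition above 50% at the single 2 µM test dose, taken to imply half-maximal potency below 2 µM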;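 also: 0% = DMSO untreated growth and 100% = chloroquine plus artemisinin killed control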); settings: P. falciparum Dd2 in RBCs, LDH growth readout, 72 h; at 2 µM; stronger effect = higher value
[2] = HepG2 cytotoxicity, primary screen, cytotoxicity control for P. falciparum antimalarial project, cell-based, ATP luminescence (AID 2303;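 active = inhibition above 50%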;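 also: 0% = DMSO wells and 100% = digitonin-killed cells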); settings: HepG2 viability, 24-48 h, at 10 µM, stronger effect = higher value
[3] = target: L-lactate dehydrogenase (Plasmodium falciparum (isolate CDC / Honduras)) (UniProt Q27743); assay: PfLDH activity inhibition – cell lysate, 3D7 strain, counter-screen for P. falciparum growth inhibition project (AID 2304; call rule not given here;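 also: 0% = vehicle and 100% = reference inhibitor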); settings: P. falciparum 3D7 crude extract, LDH APAD/NBT absorbance; at 2 µM; stronger effect = higher value
[4] = inhibition of 3D7 malaria parasite growth – strain 3D7 (AID 2306; call rule not given here;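 also: 0% = DMSO wells and 100% = chloroquine plus artemisinin control wells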); settings: P. falciparum 3D7 erythrocytic growth, LDH absorbance, 72 h; at 2 µM; stronger effect = higher value
[5] = target: Calcium-dependent protein kinase 1 (Plasmodium falciparum (isolate 3D7)) (UniProt P62344); assay: PfCDPK1 kinase inhibitors, biochemical, TCAMS library (AID 1159585; cut-off not given, nearly all actives have IC50 up to about 0.98 µM;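 also: inhibitors leave more ATP so luminescence rises with inhibition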); settings: recombinant PfCDPK1, Kinase-Glo ATP depletion luminescence
[6] = target: Plasmodium falciparum protein kinase 6 (PK6, PF3D7_1337100) (UniProt Q8IDW1); assay: PfPK6 kinase inhibitors, biochemical, TCAMS library (AID 1159586; call rule not given here); settings: recombinant PfPK6, Kinase-Glo ATP depletion luminescence
[7] = target: Protein kinase 7 (PK7), Plasmodium falciparum 3D7 (PF3D7_0213400) (UniProt Q7YTF7); assay: inhibition of Plasmodium PK7 catalytic activity – biochemical, TCAMS antimalarial set, Kinase-Glo luminescence (AID 1159587; call rule not given here); settings: recombinant PfPK7, Kinase-Glo ATP depletion luminescence
[8] = target: Calcium-dependent protein kinase 4 (Plasmodium falciparum (isolate 3D7)) (UniProt Q8IBS5); assay: PfCDPK4 kinase inhibitors, biochemical, TCAMS library (AID 1159588; cut-off not given, nearly all actives have IC50 up to about 0.91 µM); settings: recombinant PfCDPK4, Kinase-Glo ATP depletion luminescence
[9] = sensitizers of A549 cells to miR-34 induction, primary screen, imaging, A549 dox-inducible miR-34, nuclei and caspase counts (AID 1347080;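 active = compounds whose cell count with miR-34 switched on is under 0.7 times the count with it off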); settings: A549 miR-34 inducible, Hoechst nuclei count, 48 h
[10] = viability rescue of complex I mutant cybrids, primary screen, cell-based, galactose medium, ATP luminescence (AID 1645843;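 active = z-score of at least 1.8 in each of two replicates, scored against plate mean and spread of sample wells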;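 also: positive z means more ATP and so rescue of galactose-driven cybrid death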); settings: complex I mutant cybrid cells, 72 h, stronger effect = higher value
[11] = growth inhibition of DIPG glioma cells, dose response, cell-based, SU-DIPG-XVII, MIPE5.0, CellTiter-Glo, qHTS (AID 1347060; cut-off not given, nearly all actives have AC50 up to about 26 µM;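 also: cells exposed to compound for 48 hours before viability readout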); settings: SU-DIPG-XVII viability, CellTiter-Glo ATP luminescence
[12] = growth inhibition of DIPG glioma cells, dose response, cell-based, SU-DIPG-IV, MIPE4.0, CellTiter-Glo, qHTS (AID 1347063; cut-off not given, nearly all actives have AC50 up to about 30 µM;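 also: compound exposure lasted 48 hours before the viability readout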); settings: SU-DIPG-IV viability, CellTiter-Glo ATP luminescence
[13] = growth inhibition of DIPG glioma cells, dose response, cell-based, SU-DIPG-XIII, MIPE5.0, CellTiter-Glo, qHTS (AID 1347064; cut-off not given, nearly all actives have AC50 up to about 23 µM;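 also: cells exposed to compound for 48 hours before the viability read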); settings: SU-DIPG-XIII viability, CellTiter-Glo ATP luminescence
[14] = viability loss in pontine glioma line – cell-based, SU-DIPG-XXV, MIPE5.0, CellTiter-Glo, qHTS, dose response (AID 1347065; cut-off not given, nearly all actives have AC50 up to about 26 µM;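 also: cells exposed to compound for 48 hours before ATP readout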); settings: CellTiter-Glo ATP luminescence
[15] = SU-DIPG-VI glioma cell viability, MIPE4.0 library, CellTiter-Glo luminescence, qHTS (AID 1347066; cut-off not given, nearly all actives have AC50 up to about 30 µM;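 also: cells exposed to compound for 48 hours before readout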); settings: CellTiter-Glo ATP luminescence
[16] = JHH-DIPG-1 glioma cell viability, MIPE5.0 library, CellTiter-Glo luminescence, qHTS (AID 1347067; cut-off not given, nearly all actives have AC50 up to about 26 µM;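 also: cells exposed to compound for 48 hours before readout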); settings: JHH-DIPG-1 glioma viability, CellTiter-Glo ATP luminescence
[17] = modifiers of HSF1 nuclear foci, imaging, Selleck Cancer Library (AID 1347162; in the data active = plate-normalised HSF1 focus index below about 0.46); settings: human cells, at 10 µM; SSMD: measured here: HSF1 foci SSMD mean; cell count: measured here: cell number; plate-normalised HSF1 focus index: stronger effect = lower value
[18] = survival rescue of mitochondrial mutant cells in low glucose, primary screen, MELAS cybrids, Rieske KO mouse fibroblasts, CellTiter-Glo (AID 1508586;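 active = mean z-score across replicates of 1.96 or higher in either the MELAS or the Rieske mutant cell line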;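 also: z relative to plate mean and SD of compound and empty wells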)
[19] = ovarian cancer cell viability with rucaparib, profiling panel, oncology-focused library, rucaparib conditional (AID 1508598); settings: patient-derived ovarian cancer cells, CellTiter-Glo viability, 144 h, stronger effect = lower value
[20] = stronger effect = lower value, cell number ratio, induced over uninduced
[21] = measured here: relative caspase fold change +Dox/-Dox
[22] = measured here: total cells with miR-34 induction, stronger effect = lower value
[23] = measured here: total cells without miR-34 induction

Plasmodium falciparum protein kinase 6 (PK6, PF3D7_1337100), sequence (Q8IDW1 1-305): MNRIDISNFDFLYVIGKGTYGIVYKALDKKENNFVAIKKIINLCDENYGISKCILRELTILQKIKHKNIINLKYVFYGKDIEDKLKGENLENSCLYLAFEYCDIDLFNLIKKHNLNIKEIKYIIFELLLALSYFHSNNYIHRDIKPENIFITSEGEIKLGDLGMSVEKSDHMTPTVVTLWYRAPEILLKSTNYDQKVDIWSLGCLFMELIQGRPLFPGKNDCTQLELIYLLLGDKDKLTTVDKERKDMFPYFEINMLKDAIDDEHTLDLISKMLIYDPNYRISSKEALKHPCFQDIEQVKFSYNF
L-lactate dehydrogenase (Plasmodium falciparum (isolate CDC / Honduras)), sequence (Q27743 whole entry, looked up): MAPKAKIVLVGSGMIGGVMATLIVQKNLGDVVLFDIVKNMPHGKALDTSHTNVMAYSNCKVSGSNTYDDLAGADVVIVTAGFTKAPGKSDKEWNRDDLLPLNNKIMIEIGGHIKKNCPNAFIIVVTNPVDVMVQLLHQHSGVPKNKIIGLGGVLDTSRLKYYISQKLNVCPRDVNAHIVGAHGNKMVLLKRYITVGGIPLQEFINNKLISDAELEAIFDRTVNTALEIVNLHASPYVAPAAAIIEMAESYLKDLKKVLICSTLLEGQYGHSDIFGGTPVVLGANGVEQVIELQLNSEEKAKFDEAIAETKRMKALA
Calcium-dependent protein kinase 1 (Plasmodium falciparum (isolate 3D7)), sequence (P62344 whole entry, looked up): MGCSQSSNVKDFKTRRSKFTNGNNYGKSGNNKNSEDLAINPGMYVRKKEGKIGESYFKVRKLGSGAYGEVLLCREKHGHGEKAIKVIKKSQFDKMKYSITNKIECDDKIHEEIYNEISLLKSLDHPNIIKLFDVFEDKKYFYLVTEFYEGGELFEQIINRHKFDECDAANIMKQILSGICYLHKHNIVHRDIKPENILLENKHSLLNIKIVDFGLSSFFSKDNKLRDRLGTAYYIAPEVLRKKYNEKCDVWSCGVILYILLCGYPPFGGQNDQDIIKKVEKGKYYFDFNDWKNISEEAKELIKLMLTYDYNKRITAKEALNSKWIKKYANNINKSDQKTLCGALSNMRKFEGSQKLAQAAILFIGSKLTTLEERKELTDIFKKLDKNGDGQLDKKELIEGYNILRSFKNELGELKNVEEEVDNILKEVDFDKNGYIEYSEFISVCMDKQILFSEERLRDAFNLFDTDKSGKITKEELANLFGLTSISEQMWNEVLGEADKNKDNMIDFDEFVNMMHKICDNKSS
Calcium-dependent protein kinase 4 (Plasmodium falciparum (isolate 3D7)), sequence (Q8IBS5 whole entry, looked up): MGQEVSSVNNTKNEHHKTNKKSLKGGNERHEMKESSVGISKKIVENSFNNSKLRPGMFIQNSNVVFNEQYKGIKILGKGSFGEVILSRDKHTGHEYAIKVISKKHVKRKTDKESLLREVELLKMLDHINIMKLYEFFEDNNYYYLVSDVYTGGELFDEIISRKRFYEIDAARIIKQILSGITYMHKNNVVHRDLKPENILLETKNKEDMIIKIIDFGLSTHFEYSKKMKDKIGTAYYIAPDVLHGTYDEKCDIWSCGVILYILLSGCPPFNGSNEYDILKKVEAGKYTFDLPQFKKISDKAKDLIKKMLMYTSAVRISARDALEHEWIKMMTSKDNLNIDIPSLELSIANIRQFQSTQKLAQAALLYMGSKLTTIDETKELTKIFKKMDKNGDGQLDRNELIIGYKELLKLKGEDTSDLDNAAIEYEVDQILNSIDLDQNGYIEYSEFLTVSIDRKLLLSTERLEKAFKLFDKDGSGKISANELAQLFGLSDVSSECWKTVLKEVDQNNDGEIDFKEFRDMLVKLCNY
Protein kinase 7 (PK7), Plasmodium falciparum 3D7 (PF3D7_0213400), sequence (Q7YTF7 1-343): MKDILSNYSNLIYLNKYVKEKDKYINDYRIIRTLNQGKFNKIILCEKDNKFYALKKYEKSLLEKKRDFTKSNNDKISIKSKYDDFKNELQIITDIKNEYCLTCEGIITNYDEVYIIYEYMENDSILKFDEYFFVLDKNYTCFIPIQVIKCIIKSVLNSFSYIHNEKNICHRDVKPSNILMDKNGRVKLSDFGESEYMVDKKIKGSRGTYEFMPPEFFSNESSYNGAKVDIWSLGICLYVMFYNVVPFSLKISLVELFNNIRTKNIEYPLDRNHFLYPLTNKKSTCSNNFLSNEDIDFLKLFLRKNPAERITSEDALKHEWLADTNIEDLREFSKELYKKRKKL

CN(C)CCCSc1ccccc1NC(=O)C=Cc1ccccc1
8880: cell count [9, 22]
9280: cell count [9, 23]
active: growth inhibition [4] 85%
inactive: growth inhibition [1] -3% | inhibition [2] -4% | inhibition [3] -5% | outcome [5] | outcome [6] | outcome [7] | outcome [8] | fold change [9, 20] 0.957 | z-score [10] -0.13
1.81: fold change [9, 21]

CCNc1cc(C)nc(Nc2ccc(NS(=O)(=O)c3ccccc3)cc2)n1
inactive: inhibition [2] 41% | inhibition [3] -3% | outcome [5] | outcome [6] | outcome [7] | outcome [8]
active: growth inhibition [1] 54% | growth inhibition [4] 100%

FC(F)c1nc2ccccc2n1-c1nc(N2CCOCC2)nc(N2CCOCC2)n1
-0.274: SSMD [17]
inactive: inhibition [2] 47% | inhibition [3] -2% | outcome [5] | outcome [6] | outcome [7] | outcome [8] | fold change [9, 20] 0.814 | plate-normalised HSF1 focus index [17] 0.994 | viability ([19]; at 0.000305 µM, OCI-C5x cells, with rucaparib 10 µM, 100% = cells with rucaparib alone) 125% | viability ([19]; at 0.000305 µM, OCI-C5x cells, without rucaparib) 124% | viability ([19]; at 0.00122 µM, OCI-C5x cells, without rucaparib) 119% | viability ([19]; at 0.00488 µM, OCI-C5x cells, with rucaparib 10 µM, 100% = cells with rucaparib alone) 115% | viability ([19]; at 0.00488 µM, OCI-C5x cells, without rucaparib) 120% | viability ([19]; at 0.0195 µM, OCI-C5x cells, with rucaparib 10 µM, 100% = cells with rucaparib alone) 122% | viability ([19]; at 0.0195 µM, OCI-C5x cells, without rucaparib) 116% | viability ([19]; at 0.0781 µM, OCI-C5x cells, with rucaparib 10 µM, 100% = cells with rucaparib alone) 126% | viability ([19]; at 0.0781 µM, OCI-C5x cells, without rucaparib) 117% | viability ([19]; at 0.313 µM, OCI-C5x cells, with rucaparib 10 µM, 100% = cells with rucaparib alone) 128% | viability ([19]; at 0.313 µM, OCI-C5x cells, without rucaparib) 111% | viability ([19]; at 1.25 µM, OCI-C5x cells, with rucaparib 10 µM, 100% = cells with rucaparib alone) 107% | viability ([19]; at 1.25 µM, OCI-C5x cells, without rucaparib) 126%
-0.193: z-score ([18]; Rieske KO mouse fibroblast survival, CellTiter-Glo 72 h)
0.918: fold change [9, 21]
6850: cell count [17]
2350: cell count [9, 23]
active: growth inhibition [1] 99% | growth inhibition [4] 99% | AC50 [11] 742 nM | AC50 [12] 235 nM | AC50 [13] 833 nM | AC50 [14] 417 nM | AC50 [15] 3320 nM | AC50 [16] 2950 nM | z-score ([18]; MELAS cybrid survival, CellTiter-Glo 48 h, stronger effect = higher value) 2.99 | viability ([19]; at 0.000305 µM, OCI-P5x cells, with rucaparib 20 µM, 100% = cells with rucaparib alone) 88.5% | viability ([19]; at 0.000305 µM, OCI-P5x cells, without rucaparib) 82.7% | viability ([19]; at 0.00122 µM, OCI-P5x cells, with rucaparib 20 µM, 100% = cells with rucaparib alone) 75.5% | viability ([19]; at 0.00122 µM, OCI-P5x cells, without rucaparib) 34.1% | viability ([19]; at 0.00488 µM, OCI-P5x cells, with rucaparib 20 µM, 100% = cells with rucaparib alone) 93.4% | viability ([19]; at 0.00488 µM, OCI-P5x cells, without rucaparib) 97.4% | viability ([19]; at 0.0195 µM, OCI-P5x cells, with rucaparib 20 µM, 100% = cells with rucaparib alone) 94.1% | viability ([19]; at 0.0195 µM, OCI-P5x cells, without rucaparib) 90.9% | viability ([19]; at 0.0781 µM, OCI-P5x cells, with rucaparib 20 µM, 100% = cells with rucaparib alone) 89.9% | viability ([19]; at 0.0781 µM, OCI-P5x cells, without rucaparib) 93% | viability ([19]; at 0.313 µM, OCI-P5x cells, with rucaparib 20 µM, 100% = cells with rucaparib alone) 88.2% | viability ([19]; at 0.313 µM, OCI-P5x cells, without rucaparib) 84.5% | viability ([19]; at 1.25 µM, OCI-P5x cells, with rucaparib 20 µM, 100% = cells with rucaparib alone) 42% | viability ([19]; at 1.25 µM, OCI-P5x cells, without rucaparib) 62.9% | viability ([19]; at 5 µM, OCI-C5x cells, with rucaparib 10 µM, 100% = cells with rucaparib alone) 25.2% | viability ([19]; at 5 µM, OCI-C5x cells, without rucaparib) 45.8% | viability ([19]; at 5 µM, OCI-P5x cells, with rucaparib 20 µM, 100% = cells with rucaparib alone) 8.53% | viability ([19]; at 5 µM, OCI-P5x cells, without rucaparib) 15.4%
1920: cell count [9, 22]
